Results on 29 compounds are retold here after PubChem BioAssay (NCATS).

Inconclusive results are not listed. Unmarked numbers belong to inactive results. Calls of active or inactive are those of the source. Calls follow the shape of the dose curve; as a rule, active = well fitted cell-killing curve with a large enough effect; inconclusive = small, poorly fitted or top-dose-only effect, or effect the other way; inactive = no such curve, though single readings can be large or run the other way.
Potency is read from the fitted curve at half-maximal effect.

The nature of this test: Quantitative High-Throughput drug screen in 47 multiple myeloma cell lines against the NCATS MIPE library collection: Delta47_JCRB cell viability assay (AID 1918925; also: nearly all actives have a fitted effect of over 45% in size;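 as to viability (% of DMSO): 0% = media-only wells and 100% = DMSO-only wells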). Conditions: Delta47 myeloma viability, CellTiter-Glo ATP, 48 h; series mostly up to 45.8 µM; viability (% of DMSO): at the top concentration. In outline:
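Viability readout: CellTiter-Glo luminescence following 5 min room-temperature incubation with reagent. Prior exposure: 48 h, 37C, humidified 5% CO2, 500 cells per well.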
In general terms: In ATP-based viability assays light output follows the ATP content of the culture.
On to `C#CC1(O)CCC2C3CCC4=CC(=O)CCC4(C)C3CCC21C` (centres undefined), for which the “viability (% of DMSO)” value is 109%.

As for `CC(C)(O)C(=O)Nc1ccc([N+](=O)[O-])c(C(F)(F)F)c1`, the Potency was 7.43 µM (active).

For `COc1ccc(CC2NCCc3cc(OC)c(OC)cc32)cc1OC` (centres undefined), the “viability (% of DMSO)” value was 65.6%.

Turning to `C1=C2CCCN[C@H]2[C@@H]2C[C@H]1[C@@H]1CCCCN1C2`, the “viability (% of DMSO)” value was 112%.

Consider `CC(C)[C@]12O[C@@H]1[C@@H]1O[C@]13[C@]1(O[C@H]1C[C@@H]1C4=C(CC[C@@]13C)C(=O)OC4)[C@H]2O`, for which the “viability (% of DMSO)” value is 2.21%.

In the case of `c1cc2c(cc1[C@H]1OC[C@H]3[C@H]1CO[C@H]3c1ccc3c(c1)OCO3)OCO2`, the “viability (% of DMSO)” value is 112%.

`N=c1c2c(-c3ccccc3)c(-c3ccccc3)n(Cc3ccccc3)c2ncn1C1CCC(O)CC1` (centres undefined): the Potency was 0.166 µM (active).

On to `CC(N[C@H]1C[C@H]1c1ccccc1)c1ccc2c(c1)OCCO2` (some centres undefined), for which the “viability (% of DMSO)” value is 125%.

Turning to `O=C(N[C@@H](COc1ccc2[nH]c(=O)[nH]c2c1)c1ccccc1)c1cccn(Cc2ccc(F)c(F)c2)c1=O`, the Potency was 20.9 µM (active).

`O=c1[nH]c2ccccc2n1C1CCN(Cc2ccc(-c3[nH]c4cc5ncnc5cc4nc3-c3ccccc3)cc2)CC1`: the Potency was 1.87 µM (active).

For `CO[C@H]1CCC(O[C@H]2C[C@H]([C@]3(C)CC[C@]4(C[C@H](O)[C@@H](C)[C@@H]([C@@H](C)C=C(C)C(=O)[C@H](C)C[C@H](C)C(=O)O)O4)O3)O[C@]3(O[C@@H]([C@H]4O[C@@](O)(CO)[C@H](C)C[C@H]4C)C[C@H]3C)[C@H]2C)O[C@H]1C` (some centres undefined), the Potency is 1.18 µM (active).

For the compound `Cc1c(N)nc([C@H](CC(N)=O)NC[C@@H](N)C(N)=O)nc1C(=O)N[C@H](C(=O)N[C@@H](C)[C@H](O)[C@@H](C)C(=O)N[C@@H](C(=O)NCCc1nc(-c2nc(C(=O)NCCC[S+](C)C)cs2)cs1)[C@@H](C)O)C(O[C@H]1O[C@H](CO)[C@H](O)[C@@H](O)[C@@H]1O[C@H]1O[C@H](CO)[C@@H](O)[C@H](OC(N)=O)[C@H]1O)c1cnc[nH]1` (some centres undefined), the Potency is 0.469 µM (active).

With `C[C@H]1CCCC=CC2C[C@H](O)C[C@@H]2[C@H](O)C=CC(=O)O1` (some centres undefined), the “viability (% of DMSO)” value was 5.73%.

Consider `c1ccc2c(CN3CCNCC3)cccc2c1`, for which the “viability (% of DMSO)” value is 93.6%.

As to `CCCC[N+]1(C)[C@H]2CC(OC(=O)[C@H](CO)c3ccccc3)C[C@H]1[C@H]1O[C@H]12` (some centres undefined), the “viability (% of DMSO)” value was 101%.

Consider `CCOC(=O)c1c(C(C#N)=CN)c2ccc(Cl)c(Cl)c2n1C`, for which the “viability (% of DMSO)” value is 80.2%.

For `COc1ccc(C(=O)c2c(C)n(CCN3CCOCC3)c3cc(I)ccc23)cc1`, the Potency was 16.6 µM (active).

For `C[C@]12CC[C@H]3[C@@H](CCC4=CC(=O)CC[C@@]43C)[C@H]1CC[C@H]2OC(=O)CCC1CCCC1`, the “viability (% of DMSO)” value is 85.3%.

For `CCOC(=O)Nc1ccc(NCc2ccc(F)cc2)cc1N`, the Potency is 7.43 µM (active).

`C[C@]12COC(=O)C[C@@H]1CC[C@@H]1[C@H]2CC[C@@]2(C)[C@H]1CC[C@]2(C)O`: the “viability (% of DMSO)” value was 116%.

As to `CC=C(C)C(=O)O[C@H]1C(C)=C2[C@@H]3OC(=O)[C@@](C)(O)[C@@]3(O)[C@@H](OC(=O)CCC)C[C@](C)(OC(C)=O)[C@@H]2[C@@H]1OC(=O)CCCCCCC`, the Potency was 0.235 µM (active).

As for `N#C[C@H](O[C@@H]1O[C@H](CO[C@@H]2O[C@H](CO)[C@H](O)[C@H](O)[C@H]2O)[C@H](O)[C@H](O)[C@H]1O)c1ccccc1`, the Potency is 18.7 µM (active).

Take `COC[C@H]1OC(=O)c2coc3c2[C@@]1(C)C1=C(C3=O)[C@@H]2CC[C@H](O)[C@@]2(C)C[C@@H]1OC(C)=O`: the Potency is 0.0066 µM (active).

With `CCOC(=O)c1cncn1[C@H](C)c1ccccc1`, the “viability (% of DMSO)” value is 81.7%.

For the compound `COc1cc2cc(c1Cl)N(C)C(=O)C[C@H](OC(=O)C(C)C)[C@]1(C)O[C@H]1[C@H](C)[C@@H]1C[C@@](O)(NC(=O)O1)[C@H](OC)C=CC=C(C)C2`, the “viability (% of DMSO)” value was 6.14%.

Take `CC[C@@H]1[C@@H](C)O[C@@](O)([C@@H](C)[C@H](O)[C@H](C)[C@H]2OC(=O)C=CC=C[C@@H](C)[C@@H]([C@@H](C)[C@@H](O)[C@H](C)[C@@]3(O)C[C@H](O[C@H]4C[C@H](O)[C@H](O)[C@H](C)O4)[C@H](CC)[C@@H](C)O3)OC(=O)C=CC=C[C@@H]2C)C[C@H]1O[C@H]1C[C@H](O)[C@H](O)[C@H](C)O1`: the Potency is 0.743 µM (active).

Regarding `CC(C)[C@H]1C(=O)N[C@H](CO)Cc2c[nH]c3cccc(c23)N1C`, the “viability (% of DMSO)” value is 94.3%.

On to `C[C@@H]1CC[C@@]2(OC1)O[C@H]1C[C@H]3[C@@H]4CC=C5C[C@@H](O[C@@H]6O[C@H](CO)[C@@H](O[C@@H]7O[C@@H](C)[C@H](O)[C@@H](O)[C@@H]7O)[C@H](O)[C@@H]6O[C@@H]6O[C@@H](C)[C@H](O)[C@@H](O)[C@@H]6O)CC[C@]5(C)[C@@H]4CC[C@]3(C)[C@@H]1[C@H]2C`, for which the Potency was 5.9 µM (active).

With `CC(C)(C)c1cc(C=C(C#N)C#N)cc(Br)c1O`, the Potency is 16.6 µM (active).
